# Measured values taken from paper PMC7862700, “An all-to-all approach to the identification of sequence-specific readers for epigenetic DNA modifications on cytosine”.
# Experiments:
# Experiment in all cases: DAPPL (digital affinity profiling via proximity ligation, sequencing); 10 mM Tris-HCl pH 7.5, 50 mM NaCl, 1 mM DTT, 4% glycerol, room temperature, 30 min; GST-TFs on glutathione beads, 16-mer random dsDNA library, 0.1% formaldehyde crosslink after washing; high values mean tight binding
# FLI1 = target: T1, FLI1 (Homo sapiens, UniProt Q01543 1-452); details: protein: recombinant; tags: N-terminal GST; dsDNA, one strand shown
# T1 sequence: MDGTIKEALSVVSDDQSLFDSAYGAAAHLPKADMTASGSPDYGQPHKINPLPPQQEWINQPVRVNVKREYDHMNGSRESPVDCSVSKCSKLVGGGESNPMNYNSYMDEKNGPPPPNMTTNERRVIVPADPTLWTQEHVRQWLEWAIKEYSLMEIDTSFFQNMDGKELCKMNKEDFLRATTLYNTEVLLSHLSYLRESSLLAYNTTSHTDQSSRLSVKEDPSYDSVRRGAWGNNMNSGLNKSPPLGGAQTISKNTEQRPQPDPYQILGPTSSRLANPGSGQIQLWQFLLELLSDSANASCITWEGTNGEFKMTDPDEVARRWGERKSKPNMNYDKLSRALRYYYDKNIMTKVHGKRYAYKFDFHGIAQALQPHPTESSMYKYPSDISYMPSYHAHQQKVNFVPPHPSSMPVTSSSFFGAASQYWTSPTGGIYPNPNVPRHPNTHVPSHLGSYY
# Outline: (§1)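 A tag-only sample was pooled with DNA-barcoded human transcription factors that had been expressed in yeast as GST fusions and captured on glutathione beads. The pools were incubated for 30 min at room temperature with 200 nmole of a random double-stranded 16-mer DNA library in Tris/NaCl/DTT/glycerol buffer, then washed, crosslinked with 0.1% formaldehyde, proximity-ligated (BsaI/T4 ligase, 1 h, 37 °C), PCR-amplified and sequenced on an Illumina NextSeq500. Binding signal is each hexamer's read frequency for a factor divided by its frequency for the tag-only sample.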
# ELK1 = target: T2, ELK1 (Homo sapiens, UniProt P19419 1-428); details: protein: recombinant; tags: N-terminal GST; dsDNA, one strand shown
# T2 sequence: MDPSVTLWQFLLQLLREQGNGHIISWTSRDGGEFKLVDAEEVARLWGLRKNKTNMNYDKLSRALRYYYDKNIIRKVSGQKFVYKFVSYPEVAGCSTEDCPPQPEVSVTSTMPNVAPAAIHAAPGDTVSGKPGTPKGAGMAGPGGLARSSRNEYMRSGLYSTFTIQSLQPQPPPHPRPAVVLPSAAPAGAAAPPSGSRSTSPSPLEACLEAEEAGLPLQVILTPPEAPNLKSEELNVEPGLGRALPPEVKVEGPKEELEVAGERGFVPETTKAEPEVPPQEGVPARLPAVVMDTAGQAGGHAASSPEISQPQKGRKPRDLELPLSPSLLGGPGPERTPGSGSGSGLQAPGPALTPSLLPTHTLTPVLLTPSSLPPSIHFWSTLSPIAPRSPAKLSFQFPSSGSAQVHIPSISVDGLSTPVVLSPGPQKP
# Outline: as §1
# GABPA = target: T3, GABPA (Homo sapiens, UniProt Q06546 1-454); details: protein: recombinant; tags: N-terminal GST; dsDNA, one strand shown
# T3 sequence: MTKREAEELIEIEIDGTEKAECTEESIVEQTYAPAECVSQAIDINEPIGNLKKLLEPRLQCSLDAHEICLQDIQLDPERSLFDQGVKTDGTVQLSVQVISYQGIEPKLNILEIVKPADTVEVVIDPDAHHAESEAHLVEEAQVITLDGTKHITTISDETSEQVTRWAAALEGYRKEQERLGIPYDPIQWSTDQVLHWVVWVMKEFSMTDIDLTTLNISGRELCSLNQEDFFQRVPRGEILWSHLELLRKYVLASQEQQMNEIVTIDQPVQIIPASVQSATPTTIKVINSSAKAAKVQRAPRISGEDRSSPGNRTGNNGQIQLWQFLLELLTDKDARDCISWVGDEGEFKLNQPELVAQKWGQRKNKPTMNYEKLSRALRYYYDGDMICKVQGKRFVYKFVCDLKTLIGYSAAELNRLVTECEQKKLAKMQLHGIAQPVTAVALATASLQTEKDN
# Outline: as §1
# ERG = target: T4, ERG (Homo sapiens, UniProt P11308 1-479); details: protein: recombinant; tags: N-terminal GST; dsDNA, one strand shown
# T4 sequence: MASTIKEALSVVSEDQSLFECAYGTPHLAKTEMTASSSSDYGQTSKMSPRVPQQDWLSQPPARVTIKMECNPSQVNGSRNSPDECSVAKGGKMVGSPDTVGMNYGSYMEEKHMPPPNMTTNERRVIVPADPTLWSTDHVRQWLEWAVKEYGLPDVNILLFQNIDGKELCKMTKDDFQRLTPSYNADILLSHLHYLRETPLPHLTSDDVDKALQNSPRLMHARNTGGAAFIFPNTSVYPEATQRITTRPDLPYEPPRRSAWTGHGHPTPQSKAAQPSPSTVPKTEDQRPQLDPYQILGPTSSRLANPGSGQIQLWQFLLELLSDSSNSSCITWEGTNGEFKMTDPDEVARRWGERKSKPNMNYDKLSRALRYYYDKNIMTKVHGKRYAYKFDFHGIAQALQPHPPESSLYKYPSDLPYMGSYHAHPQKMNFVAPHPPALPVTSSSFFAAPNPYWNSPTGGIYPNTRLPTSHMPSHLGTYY
# Outline: as §1
# ELF1 = ELF1 (Homo sapiens, UniProt P32519 1-619); details: protein: recombinant; tags: N-terminal GST; dsDNA, one strand shown
# ELF1, sequence (P32519 whole entry): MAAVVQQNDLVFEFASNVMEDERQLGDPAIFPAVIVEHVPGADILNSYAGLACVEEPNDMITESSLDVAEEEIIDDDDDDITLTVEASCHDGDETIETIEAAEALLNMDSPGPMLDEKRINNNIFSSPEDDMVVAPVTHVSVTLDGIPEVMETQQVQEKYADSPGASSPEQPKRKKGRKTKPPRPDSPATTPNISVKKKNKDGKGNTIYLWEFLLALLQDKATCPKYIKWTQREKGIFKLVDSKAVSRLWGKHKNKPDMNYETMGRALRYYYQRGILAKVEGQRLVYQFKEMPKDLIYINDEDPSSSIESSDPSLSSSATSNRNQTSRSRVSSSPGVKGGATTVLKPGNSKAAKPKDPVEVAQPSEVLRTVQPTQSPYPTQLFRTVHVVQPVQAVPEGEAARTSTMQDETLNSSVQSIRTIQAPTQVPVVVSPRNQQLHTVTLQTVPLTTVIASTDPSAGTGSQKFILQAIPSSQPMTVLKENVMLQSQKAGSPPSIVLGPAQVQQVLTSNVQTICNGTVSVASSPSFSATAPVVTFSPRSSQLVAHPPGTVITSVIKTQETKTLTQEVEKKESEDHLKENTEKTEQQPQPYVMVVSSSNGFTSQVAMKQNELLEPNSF
# Outline: as §1
# EHF = target: T5, EHF (Homo sapiens, UniProt Q9NZC4 1-300); details: protein: recombinant; tags: N-terminal GST; dsDNA, one strand shown
# T5 sequence: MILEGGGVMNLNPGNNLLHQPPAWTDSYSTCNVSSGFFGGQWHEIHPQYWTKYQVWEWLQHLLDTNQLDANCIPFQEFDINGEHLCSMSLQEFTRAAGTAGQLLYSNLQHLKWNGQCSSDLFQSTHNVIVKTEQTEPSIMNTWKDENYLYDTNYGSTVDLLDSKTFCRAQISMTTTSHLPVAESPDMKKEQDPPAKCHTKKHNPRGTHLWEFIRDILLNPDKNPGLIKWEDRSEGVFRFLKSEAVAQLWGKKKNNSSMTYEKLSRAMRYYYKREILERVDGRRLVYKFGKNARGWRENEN
# Outline: as §1
# SPI1 = SPI1 (Homo sapiens, UniProt P17947 1-270); details: protein: recombinant; tags: N-terminal GST; dsDNA, one strand shown
# Outline: as §1
# SPIB = SPIB (Homo sapiens, UniProt Q01892 1-262); details: protein: recombinant; tags: N-terminal GST; dsDNA, one strand shown
# SPIB, sequence (Q01892 whole entry): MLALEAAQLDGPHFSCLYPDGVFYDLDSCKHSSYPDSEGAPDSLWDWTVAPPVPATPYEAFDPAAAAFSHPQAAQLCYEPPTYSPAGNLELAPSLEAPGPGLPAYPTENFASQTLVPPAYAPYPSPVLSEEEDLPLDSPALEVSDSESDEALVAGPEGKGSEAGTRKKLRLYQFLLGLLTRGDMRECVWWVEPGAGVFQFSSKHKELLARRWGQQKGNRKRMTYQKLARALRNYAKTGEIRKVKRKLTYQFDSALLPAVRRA
# Outline: as §1
# ELK3 = target: T6, ELK3 (Homo sapiens, UniProt P41970 1-407); details: protein: recombinant; tags: N-terminal GST; dsDNA, one strand shown
# T6 sequence: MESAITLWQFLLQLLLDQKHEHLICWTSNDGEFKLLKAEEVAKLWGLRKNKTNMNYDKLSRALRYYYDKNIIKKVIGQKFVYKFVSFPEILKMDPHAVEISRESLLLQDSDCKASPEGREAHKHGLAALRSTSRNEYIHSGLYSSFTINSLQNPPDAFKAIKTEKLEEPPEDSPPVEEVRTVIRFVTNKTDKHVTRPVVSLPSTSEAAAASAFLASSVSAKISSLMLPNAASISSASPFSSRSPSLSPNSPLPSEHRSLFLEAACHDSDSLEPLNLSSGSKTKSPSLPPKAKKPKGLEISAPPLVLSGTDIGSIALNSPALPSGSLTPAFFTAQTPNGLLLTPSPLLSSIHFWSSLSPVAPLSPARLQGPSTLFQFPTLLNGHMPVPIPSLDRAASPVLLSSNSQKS
# Outline: as §1
# FEV = target: T7, FEV (Homo sapiens, UniProt Q99581 1-238); details: protein: recombinant; tags: N-terminal GST; dsDNA, one strand shown
# T7 sequence: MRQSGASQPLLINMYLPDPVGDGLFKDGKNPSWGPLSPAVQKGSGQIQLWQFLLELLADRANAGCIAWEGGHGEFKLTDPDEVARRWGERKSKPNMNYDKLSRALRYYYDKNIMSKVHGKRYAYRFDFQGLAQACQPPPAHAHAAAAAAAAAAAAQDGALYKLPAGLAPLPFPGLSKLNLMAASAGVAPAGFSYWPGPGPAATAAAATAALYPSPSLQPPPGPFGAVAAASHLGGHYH
# Outline: as §1
# ETV5 = ETV5 (Homo sapiens, UniProt P41161 1-510); details: protein: recombinant; tags: N-terminal GST; dsDNA, one strand shown
# ETV5, sequence (P41161 whole entry): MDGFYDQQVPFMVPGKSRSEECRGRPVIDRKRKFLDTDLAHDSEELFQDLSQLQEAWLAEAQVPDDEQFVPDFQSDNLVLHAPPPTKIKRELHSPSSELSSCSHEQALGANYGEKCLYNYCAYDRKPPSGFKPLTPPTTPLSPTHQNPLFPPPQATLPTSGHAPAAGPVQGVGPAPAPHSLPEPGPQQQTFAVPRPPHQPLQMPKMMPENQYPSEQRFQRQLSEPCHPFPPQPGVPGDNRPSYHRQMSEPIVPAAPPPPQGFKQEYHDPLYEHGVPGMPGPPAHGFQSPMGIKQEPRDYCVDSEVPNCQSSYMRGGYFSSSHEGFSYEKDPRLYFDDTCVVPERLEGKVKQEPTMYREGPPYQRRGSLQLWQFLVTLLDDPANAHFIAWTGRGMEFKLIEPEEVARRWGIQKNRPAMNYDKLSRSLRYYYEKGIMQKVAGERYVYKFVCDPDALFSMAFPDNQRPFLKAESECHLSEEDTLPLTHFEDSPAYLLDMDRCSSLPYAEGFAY
# Outline: as §1
# HSF1 = HSF1 (Homo sapiens, UniProt Q00613 1-529); details: protein: recombinant; tags: N-terminal GST; chain copies: 3; dsDNA, one strand shown
# HSF1, sequence (Q00613 whole entry): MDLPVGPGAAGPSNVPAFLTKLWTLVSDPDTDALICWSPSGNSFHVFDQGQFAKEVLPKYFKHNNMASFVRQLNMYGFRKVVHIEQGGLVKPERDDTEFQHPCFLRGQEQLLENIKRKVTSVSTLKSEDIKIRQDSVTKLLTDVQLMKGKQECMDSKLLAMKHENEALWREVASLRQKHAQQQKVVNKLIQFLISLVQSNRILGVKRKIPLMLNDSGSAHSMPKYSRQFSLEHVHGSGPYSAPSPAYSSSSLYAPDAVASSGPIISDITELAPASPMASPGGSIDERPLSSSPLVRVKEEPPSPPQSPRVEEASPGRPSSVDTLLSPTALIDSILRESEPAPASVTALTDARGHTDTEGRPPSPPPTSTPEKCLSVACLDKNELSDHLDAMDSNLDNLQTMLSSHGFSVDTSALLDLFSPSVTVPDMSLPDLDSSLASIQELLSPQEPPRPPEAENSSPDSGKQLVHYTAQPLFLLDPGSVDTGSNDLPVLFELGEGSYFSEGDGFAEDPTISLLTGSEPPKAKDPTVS
# Outline: as §1
# SPIC = target: T8, SPIC (Homo sapiens, UniProt Q8N5J4 1-248); details: protein: recombinant; tags: N-terminal GST; dsDNA, one strand shown
# T8 sequence: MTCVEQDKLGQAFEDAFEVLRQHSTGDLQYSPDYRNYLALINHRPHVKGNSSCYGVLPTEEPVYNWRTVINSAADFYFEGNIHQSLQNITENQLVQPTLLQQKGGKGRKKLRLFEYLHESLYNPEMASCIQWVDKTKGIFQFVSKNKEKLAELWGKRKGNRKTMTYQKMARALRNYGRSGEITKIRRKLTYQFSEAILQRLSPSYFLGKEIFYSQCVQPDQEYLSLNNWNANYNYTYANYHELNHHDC
# Outline: as §1
# ELF4 = ELF4 (Homo sapiens, UniProt Q99607 1-663); details: protein: recombinant; tags: N-terminal GST; dsDNA, one strand shown
# ELF4, sequence (Q99607 whole entry): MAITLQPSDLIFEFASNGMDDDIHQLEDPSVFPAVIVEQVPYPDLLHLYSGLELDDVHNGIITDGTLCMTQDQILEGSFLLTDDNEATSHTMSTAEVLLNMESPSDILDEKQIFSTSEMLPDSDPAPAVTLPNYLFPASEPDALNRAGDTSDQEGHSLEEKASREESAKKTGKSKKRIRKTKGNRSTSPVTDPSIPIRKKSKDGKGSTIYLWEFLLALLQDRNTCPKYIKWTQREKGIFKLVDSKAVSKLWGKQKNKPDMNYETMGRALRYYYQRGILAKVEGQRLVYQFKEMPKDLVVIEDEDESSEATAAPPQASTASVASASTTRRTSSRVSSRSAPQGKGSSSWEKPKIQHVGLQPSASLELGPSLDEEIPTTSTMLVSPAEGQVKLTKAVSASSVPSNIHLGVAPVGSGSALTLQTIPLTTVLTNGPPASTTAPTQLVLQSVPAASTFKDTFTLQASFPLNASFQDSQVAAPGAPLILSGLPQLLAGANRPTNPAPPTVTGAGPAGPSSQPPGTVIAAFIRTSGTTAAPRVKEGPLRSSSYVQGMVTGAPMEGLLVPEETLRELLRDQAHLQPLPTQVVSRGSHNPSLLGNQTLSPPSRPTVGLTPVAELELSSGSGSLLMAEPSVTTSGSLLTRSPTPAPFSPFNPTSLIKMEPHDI
# Outline: as §1
# ELK4 = target: T9, ELK4 (Homo sapiens, UniProt P28324-2 1-405); details: protein: recombinant; tags: N-terminal GST; dsDNA, one strand shown
# T9 sequence: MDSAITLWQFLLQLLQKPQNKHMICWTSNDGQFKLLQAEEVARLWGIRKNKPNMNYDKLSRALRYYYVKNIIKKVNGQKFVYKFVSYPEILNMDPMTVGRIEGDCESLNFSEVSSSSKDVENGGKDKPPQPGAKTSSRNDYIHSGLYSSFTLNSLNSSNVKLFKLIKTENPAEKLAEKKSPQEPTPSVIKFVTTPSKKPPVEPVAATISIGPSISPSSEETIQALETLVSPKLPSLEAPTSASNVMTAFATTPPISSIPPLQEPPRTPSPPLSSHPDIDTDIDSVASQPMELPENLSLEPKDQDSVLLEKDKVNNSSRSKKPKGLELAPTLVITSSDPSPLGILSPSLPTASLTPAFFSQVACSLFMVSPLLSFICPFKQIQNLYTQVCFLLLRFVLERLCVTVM
# Outline: as §1
# ETV2 = target: T10, ETV2 (Homo sapiens, UniProt O00321 1-342); details: protein: recombinant; tags: N-terminal GST; dsDNA, one strand shown
# T10 sequence: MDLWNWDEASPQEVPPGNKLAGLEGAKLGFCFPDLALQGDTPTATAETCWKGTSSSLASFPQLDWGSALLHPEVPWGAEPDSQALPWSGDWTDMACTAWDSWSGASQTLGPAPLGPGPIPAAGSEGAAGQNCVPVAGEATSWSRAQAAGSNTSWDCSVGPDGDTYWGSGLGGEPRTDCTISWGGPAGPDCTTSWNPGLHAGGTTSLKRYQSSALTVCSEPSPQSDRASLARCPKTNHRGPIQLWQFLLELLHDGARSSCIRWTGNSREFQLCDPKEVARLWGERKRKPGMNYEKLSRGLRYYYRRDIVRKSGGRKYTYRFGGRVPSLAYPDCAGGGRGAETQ
# Outline: as §1
# ELF3 = target: T11, ELF3 (Homo sapiens, UniProt P78545 1-371); details: protein: recombinant; tags: N-terminal GST; dsDNA, one strand shown
# T11 sequence: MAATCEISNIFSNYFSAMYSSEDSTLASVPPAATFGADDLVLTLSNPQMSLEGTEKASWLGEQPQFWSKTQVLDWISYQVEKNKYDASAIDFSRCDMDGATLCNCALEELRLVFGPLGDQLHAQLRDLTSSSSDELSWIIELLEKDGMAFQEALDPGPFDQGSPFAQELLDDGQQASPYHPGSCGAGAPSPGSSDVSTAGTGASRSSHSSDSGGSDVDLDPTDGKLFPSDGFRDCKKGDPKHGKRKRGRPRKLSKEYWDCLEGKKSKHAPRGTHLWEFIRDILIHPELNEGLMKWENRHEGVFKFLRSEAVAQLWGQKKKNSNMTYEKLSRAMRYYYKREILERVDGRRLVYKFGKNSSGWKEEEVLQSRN
# Outline: as §1
# CRX = CRX (Homo sapiens, UniProt O43186 1-299); details: protein: recombinant; tags: N-terminal GST; dsDNA, one strand shown
# CRX, sequence (O43186 whole entry): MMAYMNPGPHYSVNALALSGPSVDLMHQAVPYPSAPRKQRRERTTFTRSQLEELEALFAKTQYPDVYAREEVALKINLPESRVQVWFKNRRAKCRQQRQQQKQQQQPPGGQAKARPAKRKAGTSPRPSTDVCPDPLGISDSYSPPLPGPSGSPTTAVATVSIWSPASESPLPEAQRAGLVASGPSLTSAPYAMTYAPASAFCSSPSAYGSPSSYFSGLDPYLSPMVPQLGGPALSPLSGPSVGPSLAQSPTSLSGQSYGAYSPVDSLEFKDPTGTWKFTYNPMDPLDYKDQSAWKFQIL
# Outline: as §1
# ETV1 = ETV1 (Homo sapiens, UniProt P50549 1-477); details: protein: recombinant; tags: N-terminal GST; dsDNA, one strand shown
# ETV1, sequence (P50549 whole entry): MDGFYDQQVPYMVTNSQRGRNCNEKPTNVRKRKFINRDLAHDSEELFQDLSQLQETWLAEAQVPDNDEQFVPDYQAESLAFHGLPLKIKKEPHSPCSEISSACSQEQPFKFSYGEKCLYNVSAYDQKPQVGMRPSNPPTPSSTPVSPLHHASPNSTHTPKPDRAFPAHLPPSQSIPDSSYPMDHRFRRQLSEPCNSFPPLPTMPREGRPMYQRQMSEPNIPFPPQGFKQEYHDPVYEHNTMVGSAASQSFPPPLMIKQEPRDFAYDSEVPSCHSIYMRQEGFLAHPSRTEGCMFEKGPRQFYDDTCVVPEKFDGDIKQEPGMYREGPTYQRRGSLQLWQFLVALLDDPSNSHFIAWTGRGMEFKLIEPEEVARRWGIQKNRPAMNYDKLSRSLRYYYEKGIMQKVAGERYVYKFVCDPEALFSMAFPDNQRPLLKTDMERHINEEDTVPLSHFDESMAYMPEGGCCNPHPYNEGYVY
# Outline: as §1
sequence,measurement,setting,value
TTTGGA,binding signal,FLI1,"1.15 fold enrichment (6-mer frequency, TF over GST control)"
same,binding signal,ELK1,"1.14 fold enrichment (6-mer frequency, TF over GST control)"
same,binding signal,GABPA,"1.24 fold enrichment (6-mer frequency, TF over GST control)"
same,binding signal,ERG,"1.11 fold enrichment (6-mer frequency, TF over GST control)"
same,binding signal,ELF1,"1.18 fold enrichment (6-mer frequency, TF over GST control)"
same,binding signal,EHF,"1.09 fold enrichment (6-mer frequency, TF over GST control)"
same,binding signal,SPI1,"1.19 fold enrichment (6-mer frequency, TF over GST control)"
same,binding signal,SPIB,"1.22 fold enrichment (6-mer frequency, TF over GST control)"
same,binding signal,ELK3,"1.14 fold enrichment (6-mer frequency, TF over GST control)"
same,binding signal,FEV,"1.2 fold enrichment (6-mer frequency, TF over GST control)"
same,binding signal,ETV5,"1.21 fold enrichment (6-mer frequency, TF over GST control)"
same,binding signal,HSF1,"1.48 fold enrichment (6-mer frequency, TF over GST control)"
same,binding signal,SPIC,"1.28 fold enrichment (6-mer frequency, TF over GST control)"
same,binding signal,ELF4,"1.12 fold enrichment (6-mer frequency, TF over GST control)"
same,binding signal,ELK4,"1.14 fold enrichment (6-mer frequency, TF over GST control)"
same,binding signal,ETV2,"1.22 fold enrichment (6-mer frequency, TF over GST control)"
same,binding signal,ELF3,"1.13 fold enrichment (6-mer frequency, TF over GST control)"
same,binding signal,CRX,"1.48 fold enrichment (6-mer frequency, TF over GST control)"
same,binding signal,ETV1,"1.24 fold enrichment (6-mer frequency, TF over GST control)"
